From PubChem BioAssay come the findings set out here.

In experiment [1] the target is Cell division control protein 42 homolog (Homo sapiens) (UniProt P60953). The experiment can be described thus: activated mutant Cdc42 GTP-binding inhibitors, dose response, biochemical, multiplex bead flow cytometry, Bodipy-FL-GTP (AID 1333).
The target is the same in experiment [2]. Kind of experiment: wildtype Cdc42 GTP-binding inhibitors, dose response, biochemical, multiplex bead flow cytometry, Bodipy-FL-GTP (AID 1334;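 active = fitted half-maximal concentration within the tested range, moderate curve steepness, significant signal drop, and little compound fluorescence or bead-linkage interference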). The settings on record: bead-based flow cytometry, Bodipy-FL-GTP binding to GST-Cdc42; at 100 µM (top of the series) unless noted. On the technique in general: In flow cytometry, cells or beads pass a laser one at a time.

For experiment [3], the target named is GTPase HRas (Homo sapiens) (UniProt P01112). The experiment can be described thus: inhibitors of GTP binding to wildtype Ras, dose response, biochemical, multiplex bead flow cytometry (AID 1335;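 active = fitted half-maximal concentration within 10 nM to 100 µM, steepness 0.5 to 2, significant signal drop, low assay interference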). The settings on record: bead-based flow cytometry, Bodipy-GTP binding to GST-Ras; at 100 µM (top of the series) unless noted.
Chain of GTPase HRas (Homo sapiens) (P01112 whole entry, looked up): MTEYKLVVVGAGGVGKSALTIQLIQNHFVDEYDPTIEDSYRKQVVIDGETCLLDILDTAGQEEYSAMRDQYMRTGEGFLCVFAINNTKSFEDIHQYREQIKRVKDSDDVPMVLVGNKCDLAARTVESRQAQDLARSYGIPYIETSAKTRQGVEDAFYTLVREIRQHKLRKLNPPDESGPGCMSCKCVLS
Experiment [4] deals with Ras-related protein Rab-7a (dog), GTP binding. The experiment can be described thus: Rab7 GTP binding inhibitors, potency, dose response, biochemical, wildtype, multiplex bead flow cytometry (AID 1336; call rule not given here).
Experiment [5] concerns the target Ras-related C3 botulinum toxin substrate 1 (Homo sapiens) (UniProt P63000). The experiment can be described thus: wildtype Rac1 GTP binding inhibitors, dose response, biochemical, multiplex bead flow cytometry (AID 1340;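 active = dose curve with midpoint inside tested range, moderate steepness, plateau gap beyond fit error, low compound glow and bead-link interference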). The settings on record: GST-Rac1 beads, Bodipy-FL-GTP binding; at 100 µM (top of the series) unless noted.
Experiment [6] concerns the target GTPase HRas (Homo sapiens) (UniProt P01112). Kind of experiment: activated Ras mutant GTP binding inhibitors, dose response, biochemical, multiplex bead flow cytometry (AID 1341;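 active = dose-response curve with midpoint inside the tested range, moderate steepness, significant amplitude and little compound fluorescence or bead-attachment interference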;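 also: GST-tagged constitutively activated Ras mutant immobilized on beads and multiplexed with other GTPases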).

For part of these data: Measured potencies and affinities stand elsewhere. The source made the active and inactive calls.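 The calls were made as follows, unless noted: active = fitted half-maximal concentration within the tested dose range, moderate curve steepness, a statistically real signal drop, and little compound fluorescence or tag-binding interference; inactive = the rest.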

Chain of Cell division control protein 42 homolog (Homo sapiens) (P60953 whole entry, looked up): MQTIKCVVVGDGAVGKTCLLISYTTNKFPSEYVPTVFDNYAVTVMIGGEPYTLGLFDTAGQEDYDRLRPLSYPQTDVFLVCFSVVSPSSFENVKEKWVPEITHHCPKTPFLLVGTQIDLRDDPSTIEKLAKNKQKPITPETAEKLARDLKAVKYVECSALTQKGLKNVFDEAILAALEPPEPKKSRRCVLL

On to `CC(Sc1nnc(NC2CCCCC2)s1)C(=O)Nc1ccc2c(c1)C(=O)c1ccccc1C2=O` (stereo not given), for which the call in experiment [1], in experiment [4] and in experiment [6] was inactive. Also, the fluorescence, percent of control (lower = inhibition) in experiment [2] stood at 49.1%. In experiment [3], this molecule showed a GTP binding, percent of control of 61.4%. The molecule further displayed a GTP binding signal, raw median fluorescence (lower = inhibition) (MCF (arbitrary fluorescence units)) in experiment [5] of 161.

For `O=C(Nc1cccc(-c2ccc3nncn3n2)c1)c1ccco1`, the molecule was called inactive in experiment [1], in experiment [4] and in experiment [6]. The fluorescence, percent of control (lower = inhibition) in experiment [2] was found to be 32.1%. The same molecule yielded a GTP binding, percent of control in experiment [3] of 73%. The GTP binding signal, raw median fluorescence (lower = inhibition) (MCF (arbitrary fluorescence units)) in experiment [5] was determined as 157.

With `Oc1c(C=Nc2ccccc2)sc(=S)n1Cc1ccccc1`, the molecule was called inactive in experiment [1], in experiment [4] and in experiment [6]. This molecule also yielded a fluorescence, percent of control (lower = inhibition) in experiment [2] of 34.6%. In experiment [3], this molecule returned a GTP binding, percent of control of 75.7%. Besides, in experiment [5], the GTP binding signal, raw median fluorescence (lower = inhibition) (MCF (arbitrary fluorescence units)) came to 232.

As to `C=CCOc1cccc(/C=N/NC(=O)CN(c2cc(Cl)ccc2OC)S(=O)(=O)c2ccc(C)c([N+](=O)[O-])c2)c1`, the molecule was called inactive in experiment [1], in experiment [4] and in experiment [6]. The fluorescence, percent of control (lower = inhibition) in experiment [2] amounted to 50.3%. Besides, the GTP binding, percent of control in experiment [3] worked out at 56%. In experiment [5], this molecule displayed a GTP binding signal, raw median fluorescence (lower = inhibition) (MCF (arbitrary fluorescence units)) of 0.

Regarding `CCOC(=O)c1c(NC(=O)/C=C/c2ccc3c(c2)OCO3)sc(C)c1CC`, the molecule was called inactive in experiment [1], in experiment [4] and in experiment [6]. For the same molecule, the fluorescence, percent of control (lower = inhibition) in experiment [2] was found to be 30.9%. In addition, the GTP binding, percent of control in experiment [3] is 75.9%. In experiment [5], this molecule had a GTP binding signal, raw median fluorescence (lower = inhibition) (MCF (arbitrary fluorescence units)) of 256.

Take `S=c1[nH]nc(-c2ccco2)n1-c1ccccc1Cl`: the outcome in experiment [1], in experiment [4] and in experiment [6] was inactive. Also, in experiment [2], the fluorescence, percent of control (lower = inhibition) came to 26.1%. Besides, the GTP binding, percent of control in experiment [3] was 60.5%. In experiment [5], the GTP binding signal, raw median fluorescence (lower = inhibition) (MCF (arbitrary fluorescence units)) was determined as 231.

With `CCNC(=S)N=Nc1c(O)[nH]c2ccc([N+](=O)[O-])cc12`, the outcome in experiment [1], in experiment [4] and in experiment [6] was inactive. This molecule had a fluorescence, percent of control (lower = inhibition) in experiment [2] of 32.4%. Moreover, in experiment [3], the GTP binding, percent of control was found to be 72.3%. In experiment [5], this molecule came in with a GTP binding signal, raw median fluorescence (lower = inhibition) (MCF (arbitrary fluorescence units)) of 141.

With `COc1ccccc1C(=O)N=Nc1c(O)[nH]c2ccc([N+](=O)[O-])cc12`, the call in experiment [1], in experiment [4] and in experiment [6] was inactive. The fluorescence, percent of control (lower = inhibition) in experiment [2] amounted to 23.9%. In experiment [3], this molecule displayed a GTP binding, percent of control of 51.1%. The molecule also returned a GTP binding signal, raw median fluorescence (lower = inhibition) (MCF (arbitrary fluorescence units)) in experiment [5] of 115.

On to `O=C(COc1ncnc2cc([N+](=O)[O-])ccc12)NCc1ccc2c(c1)OCO2`, for which the molecule was classed as inactive in experiment [1], in experiment [4] and in experiment [6]. The fluorescence, percent of control (lower = inhibition) in experiment [2] stood at 42.7%. Further, in experiment [3], the GTP binding, percent of control stood at 56.9%. Further, in experiment [5], the GTP binding signal, raw median fluorescence (lower = inhibition) (MCF (arbitrary fluorescence units)) is 118.

Regarding `COc1ccc(-c2nn(-c3ccccc3)cc2C(=O)NCCCn2ccnc2)cc1`, the result in experiment [1], in experiment [4] and in experiment [6] was inactive. The fluorescence, percent of control (lower = inhibition) in experiment [2] came out at 49.1%. The molecule also gave a GTP binding, percent of control in experiment [3] of 61.1%. The molecule also displayed a GTP binding signal, raw median fluorescence (lower = inhibition) (MCF (arbitrary fluorescence units)) in experiment [5] of 202.

For the molecule `Cc1ccc(Sc2ncccc2C(=O)O)c(C)c1`, the molecule was called inactive in experiment [1], in experiment [4] and in experiment [6]. In addition, the fluorescence, percent of control (lower = inhibition) in experiment [2] was determined as 78%. Besides, the GTP binding, percent of control in experiment [3] was 78.1%. Also, the GTP binding signal, raw median fluorescence (lower = inhibition) (MCF (arbitrary fluorescence units)) in experiment [5] came to 309.

Turning to `COc1ccc(C2=Nn3c(nnc3-c3ccco3)SC2)cc1OC`, the outcome in experiment [1], in experiment [4] and in experiment [6] was inactive. Also, in experiment [2], the fluorescence, percent of control (lower = inhibition) turned out to be 69.9%. In addition, in experiment [3], the GTP binding, percent of control stood at 137%. In addition, the GTP binding signal, raw median fluorescence (lower = inhibition) (MCF (arbitrary fluorescence units)) in experiment [5] turned out to be 146.

As for `COc1cc(/C=N/NC(=O)CN(Cc2ccco2)S(=O)(=O)c2ccccc2)ccc1O`, the call in experiment [1], in experiment [4] and in experiment [6] was inactive. Moreover, in experiment [2], the fluorescence, percent of control (lower = inhibition) amounted to 32.8%. Also, the GTP binding, percent of control in experiment [3] came out at 46.1%. Besides, the GTP binding signal, raw median fluorescence (lower = inhibition) (MCF (arbitrary fluorescence units)) in experiment [5] was found to be 104.

Consider `COC(=O)c1cccnc1SCc1ccccc1`, for which the molecule was classed as inactive in experiment [1], in experiment [4] and in experiment [6]. Also, the fluorescence, percent of control (lower = inhibition) in experiment [2] is 46%. The molecule further had a GTP binding, percent of control in experiment [3] of 61.1%. In experiment [5], this molecule yielded a GTP binding signal, raw median fluorescence (lower = inhibition) (MCF (arbitrary fluorescence units)) of 184.

As to `Cc1ccc2cc3cc(C(=O)N4CCN(Cc5ccccc5)CC4)sc3nc2c1`, the molecule was classed as inactive in experiment [1], in experiment [4] and in experiment [6]. The same molecule gave a fluorescence, percent of control (lower = inhibition) in experiment [2] of 87.8%. This molecule registered a GTP binding, percent of control in experiment [3] of 156%. Moreover, in experiment [5], the GTP binding signal, raw median fluorescence (lower = inhibition) (MCF (arbitrary fluorescence units)) was found to be 188.
